Holding throughout (format): functional
In assay [1] the target is Solute carrier family 2, facilitated glucose transporter member 1 (Homo sapiens) (UniProt P11166). The assay can be described thus: ST_JUDE_LEISH: Cytotoxicity at 2uM final concentration against transgenic Leishmania Mexicana promastigotes LmGLUT1 that are glucose transport deficient and complemented with the human glucose transporter GLUT1. Activity is measured by DNA content using SYBR green in vitro.

Assay [2] deals with Hexose transporter 1 (Plasmodium falciparum) (UniProt O97467). Put plainly: ST_JUDE_LEISH: Cytotoxicity at 2uM final concentration against transgenic Leishmania Mexicana promastigotes LmPfHT that are glucose transport deficient and complemented with the Plasmodium falciparum hexose transporter. Activity is measured by DNA content using SYBR green in vitro.
Assay [3] has as its target Glucose transporter (Leishmania mexicana) (UniProt O61059). The assay can be described thus: ST_JUDE_LEISH: Cytotoxicity at 2uM final concentration against transgenic Leishmania Mexicana promastigotes LmGT2 that are glucose transport deficient and complemented with the L. Mexicana glucose transporter 2. Activity is measured by DNA content using SYBR green in vitro.

Experimental findings from ChEMBL document CHEMBL3433997, “St. Jude Leishmania screening dataset” (2016) are described below.

Chain of Solute carrier family 2, facilitated glucose transporter member 1 (Homo sapiens) (P11166 whole entry): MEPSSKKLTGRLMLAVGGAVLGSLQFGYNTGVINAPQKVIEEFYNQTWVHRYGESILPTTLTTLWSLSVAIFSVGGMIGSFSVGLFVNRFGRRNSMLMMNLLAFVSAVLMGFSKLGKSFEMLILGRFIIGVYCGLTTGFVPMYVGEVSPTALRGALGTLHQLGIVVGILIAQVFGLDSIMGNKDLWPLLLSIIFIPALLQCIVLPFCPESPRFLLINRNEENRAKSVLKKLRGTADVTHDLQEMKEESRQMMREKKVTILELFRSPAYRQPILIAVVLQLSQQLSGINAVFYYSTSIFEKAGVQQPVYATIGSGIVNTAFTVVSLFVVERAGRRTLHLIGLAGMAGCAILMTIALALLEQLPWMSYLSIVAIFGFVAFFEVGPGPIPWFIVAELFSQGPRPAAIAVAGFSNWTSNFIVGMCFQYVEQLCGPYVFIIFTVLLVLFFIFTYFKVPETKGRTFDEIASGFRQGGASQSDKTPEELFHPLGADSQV

For `CSCCCN1CCC(O)(c2ccc3oc(C(=O)Nc4ccc5sc(C)nc5c4)cc3c2)CC1`, the inhibition in assay [1] was 23.3%; in assay [2], 24.5%; in assay [3], 14.7%.

Consider `CC(C)Cn1c(Sc2ccc(C#N)c([N+](=O)[O-])c2)nnc1-c1cccc(Cl)c1`, for which the inhibition in assay [1] came out at 12.7%; in assay [2] it was 12.4%; in assay [3] it was 9.62%.

In the case of `N#Cc1ccc(CN2CCC(Oc3ccc(NC(=O)c4cccs4)cc3)C2)cc1` (configuration not stated), the inhibition in assay [1] was 2.68%; in assay [2], -0.99%; in assay [3], 0.05%.

As for `CN1CCN(c2nc(NCCc3ccc(O)cc3)nc(NCc3ccccc3-c3ccc(C(F)(F)F)cc3)n2)CC1`, the inhibition stood at 1.59% in assay [1], 2.22% in assay [2] and 3.13% in assay [3].

Turning to `COc1ccc2nccc([C@@H](O)CN3CCC(NC[C@H](Cc4ccccc4)NC(=O)OC(C)(C)C)CC3)c2c1`, the figures for the inhibition in assay [1], in assay [2] and in assay [3] were 3.73%, 2.02% and 2.75%, respectively.

With `O=S(=O)(NC1CCN(c2ccnc3ccccc23)C1)c1ccc(OC(F)(F)F)cc1` (configuration not stated), the inhibition is 2.25% in assay [1], -0.51% in assay [2] and 2.41% in assay [3].

Turning to `CCOC(=O)c1ccc(NC(=O)Nc2cccc(-c3ccc(-c4nc5ccccc5[nH]4)cc3)c2)cc1`, the inhibition in assay [1] was found to be 5.47%; in assay [2], 1.48%; in assay [3] it was 3.89%.

With `CCCCN(Cc1cc(Cl)c(OC)c(OC)c1)c1ccc(C(O)(C(F)(F)F)C(F)(F)F)cc1`, the results for the inhibition in assay [1], in assay [2] and in assay [3] were 1.29%, 4.14% and -0.33%, respectively.

In the case of `CC[C@H](C)CNC(=O)c1cncc(-c2ccc(CNCC3CNCCCO3)cc2)c1` (some centres not stated), the inhibition is -1.56% in assay [1], -2.12% in assay [2] and -0.99% in assay [3].

With `Cc1ccc(Cn2cnc3cc(C(=O)Nc4ccc(-c5ccc(CN(C)C)cc5)cc4)ccc3c2=O)o1`, the inhibition is 5.55% in assay [1], 2.88% in assay [2] and 3.84% in assay [3].

On to `COC(=O)C(C)NCC(=O)c1ccccc1` (configuration not stated), for which the results for the inhibition in assay [1], in assay [2] and in assay [3] were 6.16%, 6.12% and 6.79%, respectively.

Consider `CCCCc1ccc(C(=O)Nc2ccc3nc(N4CCN(C)CC4)cc(C)c3c2)cc1`, for which the inhibition amounted to 2.19% in assay [1], 3.48% in assay [2] and 3.48% in assay [3].

With `O=C(Nc1ccc(Cn2ncc(N3CCCNCC3)c(Cl)c2=O)cc1)Nc1ccc(F)cc1[N+](=O)[O-]`, the inhibition in assay [1] was found to be 10.2%; in assay [2], 11.4%; in assay [3], 5.42%.

Regarding `CCN(CC)c1ccc(NC(=S)NC2CCN(CCCCCNC(=O)/C=C/c3ccc(Cl)c(Cl)c3)CC2)cc1`, the inhibition in assay [1] stood at 5.28%; in assay [2] it was 6.72%; in assay [3], 6.22%.

Take `Cc1c(Cl)cccc1N=C(S)NN=Cc1ccccn1`: the inhibition in assay [1] is 1.43%; in assay [2], 2.56%; in assay [3], -0.2%.

Regarding `O=C(Nc1cccc(-c2cccc(-c3nc4cc(F)ccc4[nH]3)c2)c1)c1c[nH]cn1`, the inhibition is -0.8% in assay [1], -0.5% in assay [2] and -1.75% in assay [3].

As to `Cc1ccoc1C(=O)Nc1cccc(-c2cccc(-c3nc4cc(C(F)(F)F)ccc4[nH]3)c2)c1`, the inhibition in assay [1] was 3.75%; in assay [2], 1.86%; in assay [3], -0.44%.

With `COc1ccc(-c2ccc(NC(=O)c3cccc(F)c3)cc2)cc1CNC(C)C`, the inhibition in assay [1] was 0.72%; in assay [2], -0.6%; in assay [3], -2.2%.

Consider `O=S1(=O)NC2(CCN(CCc3ccc(Cl)cc3)CC2)Nc2cc(F)cc(F)c21`, for which the inhibition came out at 7.66% in assay [1], 8.79% in assay [2] and 7.55% in assay [3].

Take `Cc1noc(-c2ccccc2)c1NC(=O)N1CCN(CCCCCCNC(=O)/C=C/c2ccc(Cl)c(Cl)c2)CC1`: the inhibition was -2.35% in assay [1], 0.35% in assay [2] and -1.3% in assay [3].

Regarding `Cc1noc(C)c1-c1ccc2c(Nc3ccc(Cl)cc3)c(C(N)=O)cnc2c1`, the inhibition in assay [1] stood at 24.3%; in assay [2] it was 29.3%; in assay [3] it was 12.9%.

For the compound `O=C(Nc1cccc(C2=NCCN2)c1)Nc1cccc(C2=NCCN2)c1`, the values for the inhibition in assay [1], in assay [2] and in assay [3] were 1.69%, 5.37% and 1.1%, respectively.

With `Cc1noc(C)c1C(=O)N1CCc2cc3nccc(N4CCN5CCC[C@H]5C4)c3cc21`, the inhibition in assay [1] is 0.08%; in assay [2], 1.27%; in assay [3], -0.53%.

`CCc1cc(-c2n[nH]c(C(F)(F)F)c2-c2ccccc2)c(O)cc1OC`: the inhibition in assay [1] is 2.03%; in assay [2], 1.54%; in assay [3], 2.44%.

For the compound `CCNc1cc(C(=O)N[C@@H](Cc2ccccc2)[C@H](O)CNC2(CCC(C)C)CC2)cc(N2CCCCS2(=O)=O)c1`, the inhibition was -1.85% in assay [1], -0.04% in assay [2] and -0.78% in assay [3].

For the compound `O=C(Nc1ccnc(-c2cccnc2)n1)c1cc(C(F)(F)F)cc(C(F)(F)F)c1`, the inhibition in assay [1] was -1.69%; in assay [2], 0.27%; in assay [3], -3.85%.

In the case of `COc1ccc(N2CCN(CCCCNC(=O)c3ccc(NC(=O)c4ccc(C(F)(F)F)cc4)cc3)CC2)c(OC)c1`, the values for the inhibition in assay [1], in assay [2] and in assay [3] were 9%, 8.75% and 9.19%, respectively.

Take `CCN(CCCN1CCCCC1)c1cc(C)nc(Nc2cccc(OC(F)(F)F)c2)n1`: the inhibition turned out to be 1.17% in assay [1], 1.62% in assay [2] and 2.65% in assay [3].

Regarding `COc1ccc(CNC2CCN(C)CC2)cc1-c1ccc(S(=O)(=O)NC2CCC2)cc1`, the values for the inhibition in assay [1], in assay [2] and in assay [3] were 2.91%, 2.71% and 2.91%, respectively.

As for `COc1ccc2nccc([C@@H](O)CN3CCC(NCc4cc5ccc(Cl)cc5[nH]4)CC3)c2c1`, the values for the inhibition in assay [1], in assay [2] and in assay [3] were 9.64%, 12.1% and 4.6%, respectively.

As for `[O-][s+]1c(Cl)c(-c2ccc(Cl)cc2)c2ccc(Cl)cc21` (configuration not stated), the inhibition in assay [1] worked out at 6.36%; in assay [2], 8.82%; in assay [3], 3.59%.

`O=C(NCCN1CCC(c2ncc(-c3ccccc3)o2)CC1)c1ccc(NC(=O)c2ccc(Cl)cc2)cc1`: the values for the inhibition in assay [1], in assay [2] and in assay [3] were 0.84%, 2.19% and 1.19%, respectively.

As for `CCOc1cc(C)ccc1NC1CCN(CCCCNC(=O)c2ccc(NC(=O)c3ccc(Cl)cc3)cc2)CC1`, the inhibition in assay [1] was -0.53%; in assay [2] it was 1.56%; in assay [3], 1.89%.

Regarding `CCC1CCCCN1S(=O)(=O)c1ccc(OC)c(N2CCN(C(=O)C(Cl)(Cl)Cl)CC2)c1` (configuration not stated), the inhibition came to 4.89% in assay [1], 6.41% in assay [2] and 6.44% in assay [3].

As to `C#CCCC(=O)Nc1cccc(-c2cccc(-c3nc4cccc(C)c4[nH]3)c2)c1`, the inhibition is 3.2% in assay [1], 1.23% in assay [2] and -1.87% in assay [3].

Consider `CCC(C)CNC(=O)CN1CN(c2ccccc2)C2(CCN(C(=O)c3ccc(Br)cc3)CC2)C1=O` (configuration not stated), for which the inhibition in assay [1] is 0.35%; in assay [2], -0.13%; in assay [3], 0.82%.

In the case of `FC(F)(F)c1ccc2[nH]c(-c3cccc(-c4ccc(CNCc5cnn(-c6ccccc6)n5)cc4)c3)nc2c1`, the inhibition in assay [1] is -0.1%; in assay [2], 0.61%; in assay [3] it was 2.19%.

As for `Cc1cc(N[C@@H](Cc2ccccc2)C(=O)NCc2cccc(F)c2)nc(NCC2CCCCC2)n1`, the inhibition in assay [1] is -0.17%; in assay [2], 2.51%; in assay [3], -1.9%.

As for `FC(F)(F)c1ccc(CNCC2CCN(Cc3ccc4c(c3)OCO4)CC2)cc1`, the inhibition turned out to be 1.98% in assay [1], 2.65% in assay [2] and 5.32% in assay [3].

With `Nc1ccc(-c2cnc3[nH]cc(-c4ccc(C(=O)O)cc4)c3c2)cn1`, the figures for the inhibition in assay [1], in assay [2] and in assay [3] were -0.33%, 0.34% and 1.27%, respectively.

Consider `CCCN(Cc1ccc(C)cc1)Cc1cc(=O)c2cc(Cl)ccc2[nH]1`, for which the inhibition is 9.14% in assay [1], 10.5% in assay [2] and 9.04% in assay [3].

`CCn1c(-c2nonc2N)nc2c(-c3cccc(NC(=O)Nc4ccc(C#N)cc4)c3)ncc(OCCCN)c21`: the inhibition in assay [1] was 1.92%; in assay [2], -0.33%; in assay [3], 2.67%.

Consider `CCOc1cc(C(=O)Nc2cccnc2)ccc1-c1nc2cc(Cl)c(Cl)cc2[nH]1`, for which the inhibition in assay [1] is 1.75%; in assay [2] it was 0.16%; in assay [3], -0.85%.

As for `COc1ccc(N2C(N)=NC(N)=NC2(C)C)cc1`, the inhibition in assay [1] worked out at 1.65%; in assay [2] it was 3.07%; in assay [3], 2.77%.

With `COc1ccc(C=NN=c2cc(C)[nH]c3c(C)cccc23)c2ccccc12`, the inhibition in assay [1] amounted to 1.53%; in assay [2] it was 1.31%; in assay [3], 5.67%.

Turning to `Cc1cccc2nc(-c3ccc(-c4cccc(NC(=O)COc5ccccc5C(N)=O)c4)s3)[nH]c12`, the inhibition amounted to 9.69% in assay [1], 9.14% in assay [2] and 6.9% in assay [3].

For the compound `Cc1noc(C)c1-c1cccc(CNCc2ccc(-c3ccc(-c4nc5cc(C(F)(F)F)ccc5[nH]4)s3)cc2)c1`, the inhibition was 3.88% in assay [1], 3.12% in assay [2] and 0.04% in assay [3].

Turning to `O=c1cc(NCCCCNCc2cccc(Br)c2)[nH]c2ccccc12`, the inhibition in assay [1] stood at 5.23%; in assay [2] it was 5.07%; in assay [3], 3.39%.

With `COc1ccc2nccc([C@@H](O)CN3CCC(NCc4cc5cc([N+](=O)[O-])ccc5[nH]4)CC3)c2c1`, the inhibition is 8.79% in assay [1], 6.38% in assay [2] and 4.29% in assay [3].

The term inhibition denotes the change of the read-out against control, counted positive when it falls.
